Results reported in PubChem BioAssay AID652058 (Broad Institute, 2013).
The whole screen tested about 1,200 compounds, of which about 870 (72%) were called active. Inconclusive results (about 3%) are left out.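 Rule for the calls: active = every test run fits a falling curve whose half-maximal concentration is at most twice the top valid dose; inconclusive = runs disagree, or flat 30 to 70% inhibition, or poor fit; inactive = every run inactive: flat, rising or weaker potency.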 So high a share suggests a set chosen from earlier hits. Only a sample is shown. Results with a measured potency or affinity are listed apart.

test: ZM109 Env clade C HIV-1 fusion inhibitors, dose response, HeLa effector, CEM target cells, luciferase, cherry-pick (AID 652058); details: HeLa Env/CEM cell fusion, 16-24 h; series mostly up to 35 µM; activity change, negative = inhibition: at the top concentration;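 note: 0% = neutral control wells and -100% = maraviroc 300 nM wells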

Activity change, negative = inhibition, inactive:
CCCn1c(=S)[nH]c2cc(C(=O)N3CCCC(C(=O)OCC)C3)ccc2c1=O (stereo unspecified) -20.2%
CN(C(=O)c1cccc(NC(=O)Cc2cccc(NC(=O)C3CCCN(C(=O)C4CCC4)C3)c2)c1)C1CCC1 (stereo unspecified) -13.5%
COc1ccc(S(=O)(=O)N2CCCCC2)cc1NC(=O)CN(Cc1ccco1)Cc1ccco1 -3.11%
CCc1cc2c(NCc3ccco3)ncnc2s1 -21.6%
O=C(COC(=O)c1ncc(Cl)c(Cl)c1Cl)NCc1cccs1 -0.439%
COc1ccc(-c2cc(=O)oc3c(C)c(O)ccc23)cc1 -27.8%
COc1cccc(S(=O)(=O)N(C)C[C@H]2Oc3cc(C#CCC(C)C)ccc3S(=O)(=O)N([C@H](C)CO)C[C@H]2C)c1 -3.45%
COc1cccc(S(=O)(=O)N(C)C[C@@H]2Oc3cc(C#CCC(C)C)ccc3S(=O)(=O)N([C@H](C)CO)C[C@@H]2C)c1 -39.7%
COc1ccc(OC)c(-c2cc(C(=O)Nc3c(C)nn(Cc4ccc(Cl)cc4)c3C)no2)c1 14.8%
CC(Cl)=CCn1c(NCCc2ccccc2)nc2c1c(=O)n(C)c(=O)n2C -36.6% [at 16 µM]
C[C@@H]1CN([C@@H](C)CO)C(=O)c2cc(NC(=O)c3ccncc3)ccc2O[C@H]1CN(C)Cc1ccncc1 5.72%
C[C@@H]1CN([C@@H](C)CO)C(=O)c2cc(NC(=O)c3ccncc3)ccc2O[C@@H]1CN(C)Cc1ccncc1 10.1%
CCCCNC(=O)C[C@H]1C[C@@]2(C(=O)OC)C(=C[C@H](C(C)(C)C)O[C@@H]2C)N(Cc2ccc3c(c2)OCO3)C1=O -40%
COCCn1c(=S)[nH]c2cc(C(=O)N3CCN(Cc4ccc5c(c4)OCO5)CC3)ccc2c1=O 5.41%
CC(C)OCCCn1c(=S)[nH]c2ccc(N3CCOCC3)cc2c1=O -35.9%
O=S(=O)(c1ccccc1Cl)N1CCCC1c1nc(-c2ccc(Cl)cc2)no1 (stereo unspecified) -56.4%
CCS(=O)(=O)N[C@H]1CC[C@@H](CC(=O)NCc2ccc(Cl)cc2)O[C@@H]1CO 50.7%
O=C(C[C@@H]1C=C[C@@H](NC(=O)Nc2ccc3c(c2)OCO3)[C@H](CO)O1)NCc1ccc(F)cc1 -30.8%
Nc1c(S(=O)(=O)c2ccccc2)cnc2c(-c3ccc(F)cc3)cnn12 133%
COc1ccc(OC)c(NC(=O)COc2ccc3c(c2)CCC3)c1 0.146%
COc1ccc(S(=O)(=O)NNC(=O)C2Cc3c(ccc4ccccc34)O2)cc1 (stereo unspecified) -56.4%
COc1ccc(CCNC(=O)COC(=O)c2cccn2C)cc1 -31.2%
COc1ccc(CCCC(=O)NCCc2ccccc2)c(C)c1 33%
Cc1[nH]nc2c1C1(C(=O)N(Cc3ccc(Cl)cc3)c3ccccc31)C(C#N)=C(N)O2 (stereo unspecified) -29.2%
Cc1ccccc1OCCCCn1cnc2ccccc21 23.8% [at 16 µM]
O=C(Nc1ccncc1)c1ccc(Cl)c(S(=O)(=O)N2CCc3ccccc32)c1 36.8% [at 16 µM]
Cc1ccc(C(=O)NCc2ccccn2)cc1S(=O)(=O)N1CCCCC1 -1.12%
COc1cccc(/C=N/NC(=O)CC2C(=O)NN=C2C)c1O (stereo unspecified) 14.3%
O=C(C[C@@H]1CC[C@@H](NC(=O)c2ccncc2)[C@H](CO)O1)NCCc1ccncc1 83%
CN(C)CC(=O)Nc1ccc2c(c1)[C@H]1C[C@H](CC(=O)NCc3cccc(F)c3)O[C@@H](CO)[C@H]1O2 113%
CC(C)n1c(NCCc2ccccc2)nc2c1c(=O)n(C)c(=O)n2C -21.3%
CCCCn1c(CN(C)Cc2ccccc2)nc2c1c(=O)n(C)c(=O)n2C 78.3%
CC1CN(S(=O)(=O)c2cc(C(=O)NCCC3=CCCCC3)ccc2Cl)CC(C)O1 (stereo unspecified) -20.5% [at 16 µM]
Cc1cc(C)c(CN2CCN(C(=O)Cn3ccc(NC(=O)OCc4ccccc4)nc3=O)CC2)c(C)c1 16.7%
CC(c1nc2ccccc2c(=O)[nH]1)N(C)CCOc1ccc(Cl)cc1 (stereo unspecified) -27%
CNC[C@@H]1Oc2ccc(NS(C)(=O)=O)cc2CC(=O)N([C@H](C)CO)C[C@H]1C 26.6%
COCC(=O)N(C)C[C@H]1Oc2ncc(Br)cc2C(=O)N([C@H](C)CO)C[C@H]1C -6%
C[C@H]1CN([C@@H](C)CO)C(=O)c2cccc(NC(=O)Nc3ccc(C(F)(F)F)cc3)c2O[C@H]1CN(C)S(=O)(=O)c1ccccc1 108%
O=C(c1cc(COc2cccc(C(F)(F)F)c2)on1)N1CCC(c2ccncc2)CC1 -30.2%
Clc1ccc(-c2noc(CSc3nnc(-c4ccncc4)n3-c3ccccc3)n2)cc1 4.75%
CC1=C(C(=O)OCc2ccc3c(c2)OCO3)C(c2ccc(F)cc2)NC(=O)N1 (stereo unspecified) 103%
Cc1nn(C)c(Cl)c1NC(=O)OCc1ccc(Cl)cc1Cl -7.87%
CCNC(=O)C[C@@H]1CC[C@@H]2[C@@H](COc3ccc(NC(=O)Cc4cccs4)cc3C(=O)N2C)O1 -19.1%
CCNC(=O)C[C@H]1CC[C@@H]2[C@@H](COc3ccc(NC(=O)Cc4cccs4)cc3C(=O)N2C)O1 58.5%
CCNC(=O)Nc1ccc2c(c1)C(=O)N(C)[C@@H]1CC[C@@H](CC(=O)NCC3CCCCC3)O[C@@H]1CO2 15.7%
Cc1nn(C)cc1NC(=O)C[C@H]1CC[C@@H]2[C@@H](COc3ccc(NC(=O)C4CCC4)cc3C(=O)N2C)O1 37.5%
CN(C)CCCNC(=O)[C@H]1[C@H](CO)[C@H]2Cn3c(ccc(C4=CCCC4)c3=O)[C@H]2N1CCC(F)(F)F 15.1%
C[C@H](CO)N1C[C@H](C)[C@H](CN(C)Cc2ccccc2)Oc2c(NC(=O)Nc3ccc4c(c3)OCO4)cccc2C1=O 203%
CNC[C@H]1Oc2c(NC(=O)Nc3ccc4c(c3)OCO4)cccc2C(=O)N([C@H](C)CO)C[C@@H]1C 38.3%
C#CCn1c(=O)c2c(ncn2C)n(C)c1=O -4.65%
COc1cccc(CNC(=O)C[C@@H]2C=C[C@H](NC(=O)C3CCC3)[C@H](CO)O2)c1 110%
Cc1ccc(-c2ccc3c(c2)O[C@@H](CN(C)Cc2cccnc2)[C@H](C)CN([C@H](C)CO)S3(=O)=O)cc1 -45.1%
Cc1ccc(-c2ccc3c(c2)O[C@H](CN(C)Cc2cccnc2)[C@@H](C)CN([C@H](C)CO)S3(=O)=O)cc1 -40.8%
N#Cc1ccc(CN2CCN(C(=O)CNC(=O)Cc3cccc4ccccc34)CC2)cc1 -37.4%
Cc1cc(C)c(CN2CCN(C(=O)Cn3cnc4c(NCc5ccccc5)ncnc43)CC2)c(C)c1 -15.2%
Nc1ccc(S(=O)(=O)c2ccc(N3CCOCC3)c(N)c2)cc1 -15.2%
O=C(OCCOc1cccc(Cl)c1)c1cc(S(=O)(=O)N2CCCCC2)ccc1N1CCOCC1 -9.55%
CSc1ncccc1C(=O)OCC(=O)Nc1ccc(C)c(S(=O)(=O)N2CCOCC2)c1 20.5%
C[C@H]1NC(=O)[C@@]2(C)[C@H](c3ccccc3)[C@H]3COc4ccccc4[C@@H]3N2C1=O 148%
COc1cc2c(cc1OC)C(=O)N1[C@H]3c4cc(Cl)ccc4OC[C@@H]3[C@H](c3ccccc3)[C@]1(C)C(=O)N2 -15.7%
COc1ccc(OCC(=O)Nc2cc(-c3nn(C)c(=O)c4ccccc34)ccc2OC)cc1 32.8%
COc1ccc(-c2nn(C)c(=O)c3ccccc23)cc1NC(=O)COc1ccccc1 33.2% [at 16 µM]
Cc1ccc(-c2ccc3c(c2)O[C@@H](CN(C)C(=O)C2CCCCC2)[C@H](C)CN([C@H](C)CO)S3(=O)=O)cc1 -97.7%
Cc1ccc(-c2ccc3c(c2)O[C@@H](CN(C)Cc2ccncc2)[C@H](C)CN([C@H](C)CO)S3(=O)=O)cc1 -87.2%
C[C@H](CO)N1C[C@H](C)[C@H](CN(C)Cc2ccccc2F)Oc2cc(C3=CCCC3)ccc2S1(=O)=O -114%
Cc1ccc(-c2ccc3c(c2)O[C@H](CN(C)Cc2ccncc2)[C@@H](C)CN([C@@H](C)CO)S3(=O)=O)cc1 30.1% [at 16 µM]
O=C(c1cccc(S(=O)(=O)N2CCN(c3ccccc3)CC2)c1)N1CCCC(C(F)(F)F)C1 (stereo unspecified) -4.76%
Cc1ccccc1S(=O)(=O)NC(=O)C1(C)CCN1C(=O)CCc1ccc(Cl)cc1Cl (stereo unspecified) 33.3%
COC(=O)[C@@]1(Cc2ccc(F)cc2)[C@H]2c3cc(C(=O)N(C)C)n(CCO)c3C[C@H]2CN1C(=O)c1ccccc1 101%
N#Cc1ccc(CSc2nnc(COc3ccccc3)n2-c2ccccc2)cc1 -17.7%
CC(NC(=O)c1ccccc1NC(=O)CN1CCc2ccccc2C1)c1ccccc1 (stereo unspecified) -37%
Cc1ccc(-n2nnnc2SCn2nnc3ccccc3c2=O)c(C)c1 40.8%
Cc1cccc(N2CCN(C(=O)CCCSc3nc4ccccc4[nH]3)CC2)c1C -31.6%
O=C(NCc1cccnc1)c1c[nH]c2cc3c(cc2c1=O)OCCO3 107%
N#C[C@H]1[C@@H](c2ccccc2/C=C/c2ccccc2)[C@@H](CO)N1S(=O)(=O)c1cccc(F)c1 21.6%
Cc1ccc(CSCCNC(=O)c2ccc(Cl)c(S(=O)(=O)N3CCOCC3)c2)cc1 -30.2%
Cc1nc2sc(C(c3ccco3)N3CCC(Cc4ccccc4)CC3)c(O)n2n1 (stereo unspecified) 66.1%
C[C@H]1CN([C@@H](C)CO)C(=O)Cc2cc(N(C)C)ccc2O[C@H]1CN(C)CC1CC1 35%
COCCCNC(=O)c1sc2ncnc(N3CCc4ccccc4C3)c2c1C 67.1%
CC(C)(C)OC(=O)N1CCc2onc(-c3ccc(Br)cc3)c2C1=O 40.4%
COc1ccc(Nc2ncc(C(=O)N3CCN(c4ccc(F)cc4)CC3)c3ccccc23)cc1 -34.6%
c1coc(CNc2c3c(nc4ccccc24)CCC3)c1 -23.4%
Cc1ccc(NS(=O)(=O)c2cc(C(=O)N(C)C3CCN(C)CC3)ccc2Cl)cc1Cl 13.3%
Cc1cc(Cl)c(S(=O)(=O)N2CCCC2)cc1OCC(=O)NC1CCCCC1 -16.4%
C=CCOc1c(Br)cc(CNc2ccc(NC(=O)C(C)C)c(OC)c2)cc1OC 378% [at 16 µM]
Cc1noc(C)c1NC(=O)N(C)C[C@H]1OCCCC[C@H](C)Oc2ccc(NC(=O)c3ccccc3)cc2C(=O)N([C@H](C)CO)C[C@@H]1C 213%
